Laboratory results taken from the supplement of paper PMC3150612.
± gives the standard deviation of the averaged measurements.

What was measured:
[1] = system: Drosophila melanogaster; assay: olfactory response index (dipstick assay) (fraction of flies (RI; 1 aversion, 0.5 indifferent, 0 attraction)); higher = stronger aversion to the odorant; conditions: odorant concentration: 1% v/v, male
[2] = system: Drosophila melanogaster; assay: as above; conditions: odorant concentration: 1% v/v, female
[3] = genotype (tubulin-GAL4 x UAS-RNAi line; control = progenitor): A5
[4] = genotype (tubulin-GAL4 x UAS-RNAi line; control = progenitor): control
[5] = genotype (tubulin-GAL4 x UAS-RNAi line; control = progenitor): obp 18a
[6] = genotype (tubulin-GAL4 x UAS-RNAi line; control = progenitor): obp 22a
[7] = genotype (tubulin-GAL4 x UAS-RNAi line; control = progenitor): obp 28a
[8] = genotype (tubulin-GAL4 x UAS-RNAi line; control = progenitor): obp 56a
[9] = genotype (tubulin-GAL4 x UAS-RNAi line; control = progenitor): obp 56c
[10] = genotype (tubulin-GAL4 x UAS-RNAi line; control = progenitor): obp 56f
[11] = genotype (tubulin-GAL4 x UAS-RNAi line; control = progenitor): obp 57a
[12] = genotype (tubulin-GAL4 x UAS-RNAi line; control = progenitor): obp 57b
[13] = genotype (tubulin-GAL4 x UAS-RNAi line; control = progenitor): obp 58c
[14] = genotype (tubulin-GAL4 x UAS-RNAi line; control = progenitor): obp 59a
[15] = genotype (tubulin-GAL4 x UAS-RNAi line; control = progenitor): obp 83a
[16] = genotype (tubulin-GAL4 x UAS-RNAi line; control = progenitor): obp 83c
[17] = genotype (tubulin-GAL4 x UAS-RNAi line; control = progenitor): obp 93a
[18] = genotype (tubulin-GAL4 x UAS-RNAi line; control = progenitor): obp 99b
[19] = genotype (tubulin-GAL4 x UAS-RNAi line; control = progenitor): obp 56h
[20] = genotype (tubulin-GAL4 x UAS-RNAi line; control = progenitor): obp 58b

`CCC=O` [propanal] showed an olfactory response index [1, 3] of 0.408 ± 0.047, an olfactory response index [1, 4] of 0.158 ± 0.045 and an olfactory response index [1, 5] of 0.029 ± 0.031. It also gave an olfactory response index [1, 6] of 0.1 ± 0.017, an olfactory response index [1, 7] of 0.165 ± 0.13 and an olfactory response index [1, 8] of 0.111 ± 0.025. It also gave an olfactory response index [1, 9] of 0.0917 ± 0.11, an olfactory response index [1, 10] of 0.119 ± 0.083 and an olfactory response index [1, 11] of 0.0926 ± 0.076. For the same molecule, the olfactory response index [1, 12] was 0.254 ± 0.19, the olfactory response index [1, 13] was 0.0938 ± 0.037 and the olfactory response index [1, 14] was 0.498 ± 0.047. The olfactory response index [1, 15] was 0.164 ± 0.14, the olfactory response index [1, 16] was 0.238 ± 0.095 and the olfactory response index [1, 17] was 0.289 ± 0.13. It also gave an olfactory response index [1, 18] of 0.112 ± 0.019, an olfactory response index [1, 19] of 0.233 ± 0.08 and an olfactory response index [2, 3] of 0.637 ± 0.17. It also gave an olfactory response index [2, 4] of 0.467 ± 0.19, an olfactory response index [2, 5] of 0.4 ± 0.18 and an olfactory response index [2, 6] of 0.583 ± 0.12. For the same molecule, the olfactory response index [2, 7] was 0.523 ± 0.039, the olfactory response index [2, 8] was 0.24 ± 0.21 and the olfactory response index [2, 9] was 0.479 ± 0.049. It also gave an olfactory response index [2, 10] of 0.333 ± 0.22, an olfactory response index [2, 11] of 0.572 ± 0.086 and an olfactory response index [2, 12] of 0.66 ± 0.036. It also gave an olfactory response index [2, 20] of 0.625 ± 0.097, an olfactory response index [2, 13] of 0.305 ± 0.24 and an olfactory response index [2, 14] of 0.611 ± 0.11. For the same molecule, the olfactory response index [2, 15] was 0.312 ± 0.14, the olfactory response index [2, 16] was 0.662 ± 0.086 and the olfactory response index [2, 17] was 0.688 ± 0.087. It also gave an olfactory response index [2, 18] of 0.461 ± 0.039 and an olfactory response index [2, 19] of 0.356 ± 0.19.
In the case of `C=C(C)[C@H]1CC=C(C)C(=O)C1` [(S)-carvone], the olfactory response index [1, 3] is reported as 0.57 ± 0.068, the olfactory response index [1, 4] is reported as 0.456 ± 0.062 and the olfactory response index [1, 5] is reported as 0.22 ± 0.068. The olfactory response index [1, 6] was 0.372 ± 0.058, the olfactory response index [1, 7] was 0.384 ± 0.14 and the olfactory response index [1, 8] was 0.142 ± 0.051. It also gave an olfactory response index [1, 9] of 0.186 ± 0.057, an olfactory response index [1, 10] of 0.525 ± 0.15 and an olfactory response index [1, 11] of 0.277 ± 0.15. For the same molecule, the olfactory response index [1, 12] was 0.4861 ± 0.0015, the olfactory response index [1, 13] was 0.468 ± 0.1 and the olfactory response index [1, 14] was 0.657 ± 0.13. For the same molecule, the olfactory response index [1, 15] was 0.304 ± 0.27, the olfactory response index [1, 16] was 0.555 ± 0.19 and the olfactory response index [1, 17] was 0.382 ± 0.14. It also gave an olfactory response index [1, 18] of 0.171 ± 0.066, an olfactory response index [1, 19] of 0.504 ± 0.17 and an olfactory response index [2, 3] of 0.729 ± 0.063. The olfactory response index [2, 4] was 0.65 ± 0.074, the olfactory response index [2, 5] was 0.558 ± 0.053 and the olfactory response index [2, 6] was 0.775 ± 0.06. The olfactory response index [2, 7] was 0.651 ± 0.073, the olfactory response index [2, 8] was 0.357 ± 0.1 and the olfactory response index [2, 9] was 0.678 ± 0.2. For the same molecule, the olfactory response index [2, 10] was 0.676 ± 0.1, the olfactory response index [2, 11] was 0.613 ± 0.085 and the olfactory response index [2, 12] was 0.73 ± 0.15. For the same molecule, the olfactory response index [2, 20] was 0.49 ± 0.07, the olfactory response index [2, 13] was 0.597 ± 0.064 and the olfactory response index [2, 14] was 0.739 ± 0.031. For the same molecule, the olfactory response index [2, 15] was 0.589 ± 0.045, the olfactory response index [2, 16] was 0.398 ± 0.079 and the olfactory response index [2, 17] was 0.715 ± 0.056. It also gave an olfactory response index [2, 18] of 0.468 ± 0.041 and an olfactory response index [2, 19] of 0.683 ± 0.086.
`CCC/C=C/C=O` [(E)-2-hexenal] gave an olfactory response index [1, 3] of 0.565 ± 0.14, an olfactory response index [1, 4] of 0.681 ± 0.13 and an olfactory response index [1, 5] of 0.494 ± 0.13. The olfactory response index [1, 6] was 0.655 ± 0.11, the olfactory response index [1, 7] was 0.672 ± 0.07 and the olfactory response index [1, 8] was 0.763 ± 0.079. The olfactory response index [1, 9] was 0.618 ± 0.13, the olfactory response index [1, 10] was 0.657 ± 0.065 and the olfactory response index [1, 11] was 0.555 ± 0.15. It also gave an olfactory response index [1, 12] of 0.718 ± 0.037, an olfactory response index [1, 13] of 0.732 ± 0.052 and an olfactory response index [1, 14] of 0.666 ± 0.0073. The olfactory response index [1, 15] was 0.663 ± 0.1, the olfactory response index [1, 16] was 0.67 ± 0.085 and the olfactory response index [1, 17] was 0.782 ± 0.14. For the same molecule, the olfactory response index [1, 18] was 0.29 ± 0.16, the olfactory response index [1, 19] was 0.55 ± 0.12 and the olfactory response index [2, 3] was 0.723 ± 0.11. For the same molecule, the olfactory response index [2, 4] was 0.804 ± 0.15, the olfactory response index [2, 5] was 0.724 ± 0.12 and the olfactory response index [2, 6] was 0.811 ± 0.14. For the same molecule, the olfactory response index [2, 7] was 0.753 ± 0.051, the olfactory response index [2, 8] was 0.892 ± 0.028 and the olfactory response index [2, 9] was 0.768 ± 0.1. The olfactory response index [2, 10] was 0.727 ± 0.076, the olfactory response index [2, 11] was 0.843 ± 0.1 and the olfactory response index [2, 12] was 0.794 ± 0.18. For the same molecule, the olfactory response index [2, 20] was 0.703 ± 0.057, the olfactory response index [2, 13] was 0.715 ± 0.11 and the olfactory response index [2, 14] was 0.767 ± 0.13. The olfactory response index [2, 15] was 0.779 ± 0.088, the olfactory response index [2, 16] was 0.837 ± 0.1 and the olfactory response index [2, 17] was 0.848 ± 0.054. The olfactory response index [2, 18] was 0.529 ± 0.24 and the olfactory response index [2, 19] was 0.665 ± 0.17.
`CCCCCC(C)=O` [2-heptanone] gave an olfactory response index [1, 3] of 0.365 ± 0.086, an olfactory response index [1, 4] of 0.0673 ± 0.066 and an olfactory response index [1, 5] of 0.32 ± 0.1. It also gave an olfactory response index [1, 6] of 0.304 ± 0.1, an olfactory response index [1, 7] of 0.331 ± 0.084 and an olfactory response index [1, 8] of 0.185 ± 0.082. It also gave an olfactory response index [1, 9] of 0.239 ± 0.077, an olfactory response index [1, 10] of 0.395 ± 0.14 and an olfactory response index [1, 11] of 0.214 ± 0.038. For the same molecule, the olfactory response index [1, 12] was 0.368 ± 0.13, the olfactory response index [1, 13] was 0.328 ± 0.063 and the olfactory response index [1, 14] was 0.444 ± 0.12. It also gave an olfactory response index [1, 15] of 0.339 ± 0.11, an olfactory response index [1, 16] of 0.352 ± 0.13 and an olfactory response index [1, 17] of 0.345 ± 0.26. The olfactory response index [1, 18] was 0.138 ± 0.044, the olfactory response index [1, 19] was 0.393 ± 0.17 and the olfactory response index [2, 3] was 0.49 ± 0.16. It also gave an olfactory response index [2, 4] of 0.483 ± 0.17, an olfactory response index [2, 5] of 0.409 ± 0.092 and an olfactory response index [2, 6] of 0.417 ± 0.12. The olfactory response index [2, 7] was 0.526 ± 0.081, the olfactory response index [2, 8] was 0.392 ± 0.12 and the olfactory response index [2, 9] was 0.494 ± 0.073. It also gave an olfactory response index [2, 10] of 0.452 ± 0.21, an olfactory response index [2, 11] of 0.718 ± 0.062 and an olfactory response index [2, 12] of 0.571 ± 0.15. The olfactory response index [2, 20] was 0.277 ± 0.015, the olfactory response index [2, 13] was 0.272 ± 0.051 and the olfactory response index [2, 14] was 0.598 ± 0.13. The olfactory response index [2, 15] was 0.4 ± 0.15, the olfactory response index [2, 16] was 0.537 ± 0.17 and the olfactory response index [2, 17] was 0.443 ± 0.18. It also gave an olfactory response index [2, 18] of 0.28 ± 0.017 and an olfactory response index [2, 19] of 0.513 ± 0.22.
